{
  "source": "PubChem BioAssay AID372",
  "about": "(MTDP, 2006)",
  "note": "Among all 100,000 compounds or so, about 770 (0.77%) were called active. Rule as the data show it: active = inhibition above about 50%; inactive = the rest. This excerpt belongs to a sample that is enriched for actives.",
  "data": [
    {"target": "Gag-Pol polyprotein (Human immunodeficiency virus type 1 group M subtype B (isolate HXB2)) (UniProt P04585)", "test": "RNase H inhibition, HIV 1 Gag Pol polyprotein, FRET biochemical assay, screening (AID 372)", "conditions": "HIV-1 RT RNase H, FRET RNA/DNA substrate fluorescence; at 10 µM; stronger effect = higher value", "values": [
      {"smiles": "O=C1NC(=O)N(c2cccc(Br)c2)C(=O)/C1=C/c1cc(Cl)c(O)c(Cl)c1", "inhibition": "10% (inactive)"},
      {"smiles": "C=CCn1c(-c2nonc2NC(C)=O)nc2ccccc21", "inhibition": "42% (inactive)"},
      {"smiles": "CCOCCOC(=O)C1=C(C)N(CC)C(=O)NC1c1ccc([N+](=O)[O-])cc1", "note": "(stereo unspecified)", "inhibition": "0% (inactive)"},
      {"smiles": "O=C(Oc1ccc2oc(=O)sc2c1)c1ccccc1", "inhibition": "6% (inactive)"},
      {"smiles": "O=C(c1ccc([N+](=O)[O-])cc1[N+](=O)[O-])N1CCN(C(c2ccccc2)c2ccccc2)CC1", "inhibition": "2% (inactive)"},
      {"smiles": "COc1ccc(C(=O)NC(NC(=S)Nc2sc3c(c2C(N)=O)CCCC3)C(Cl)(Cl)Cl)cc1", "note": "(stereo unspecified)", "inhibition": "11% (inactive)"},
      {"smiles": "COc1ccc(/C=C(\\C#N)c2nc(-c3ccc(OC)c(OC)c3)cs2)cc1O", "inhibition": "25% (inactive)"},
      {"smiles": "COc1cccc(C(=O)N2c3cc(OC)ccc3-c3c(ssc3=S)C2(C)C)c1", "inhibition": "54% (active)"},
      {"smiles": "C/C(=N/NC(=O)c1ccc2c(c1)OCO2)c1ccc(Br)s1", "inhibition": "13% (inactive)"},
      {"smiles": "O=[N+]([O-])c1ccccc1S(=O)(=O)NCCSCc1ccc(Cl)cc1", "inhibition": "50% (active)"},
      {"smiles": "COc1ccc(C)cc1NC(=O)C(=O)NCc1cccnc1", "inhibition": "40% (inactive)"},
      {"smiles": "Cc1cc(C)cc(N2C(=O)NC(=O)/C(=C\\c3c(C)n(C)c4ccccc34)C2=O)c1", "inhibition": "12% (inactive)"},
      {"smiles": "O=C(N/N=C\\c1ccc([N+](=O)[O-])cc1)c1cccc2cc[nH]c12", "inhibition": "8% (inactive)"},
      {"smiles": "O=C(NC(=S)Nc1ccc(O)c(-c2nc3ccccc3o2)c1)c1ccc(F)cc1", "inhibition": "56% (active)"},
      {"smiles": "COc1ccc(C(=O)Nc2ccc3nn(-c4ccccc4)nc3c2)cc1[N+](=O)[O-]", "inhibition": "18% (inactive)"},
      {"smiles": "COc1ccc(OC)c(/C=C2\\C(=O)NC(=S)N(c3ccc(Br)cc3)C2=O)c1", "inhibition": "12% (inactive)"},
      {"smiles": "Cc1ccc2nc(-c3ccc(NC(=S)NC(=O)c4ccccc4)cc3)sc2c1", "inhibition": "6% (inactive)"},
      {"smiles": "COc1ccc2oc(=O)c(-c3nnc(Nc4cccc(C)c4)s3)cc2c1", "inhibition": "50% (active)"},
      {"smiles": "Cc1ccc(-c2noc(-c3cccc(I)c3)n2)cc1", "inhibition": "7% (inactive)"},
      {"smiles": "Cc1ccccc1/C=N/NC(=O)Nc1ccccc1", "inhibition": "16% (inactive)"},
      {"smiles": "CCOc1nc(Nc2ccc(Cl)cc2)nc(N2CCCCC2)n1", "inhibition": "9% (inactive)"},
      {"smiles": "O=C1NN(c2ccc(Cl)cc2)C(=O)/C1=C\\c1ccc(O)c(O)c1", "inhibition": "57% (active)"},
      {"smiles": "COc1ccc(NC(=O)CSc2nc3ccc(N4C(=O)c5ccccc5C4=O)cc3s2)cc1", "inhibition": "56% (active)"},
      {"smiles": "Cc1cccc2c1[nH]c1nc(N/N=C\\c3ccc(O)c(O)c3)nnc12", "inhibition": "54% (active)"},
      {"smiles": "COc1ccc(OC)c(NC(=O)c2ccc(Cl)cc2)c1", "inhibition": "8% (inactive)"},
      {"smiles": "O=C(c1cccc(Br)c1)N1N=C(c2ccc(F)cc2)CC1(O)C(F)(F)F", "note": "(stereo unspecified)", "inhibition": "22% (inactive)"},
      {"smiles": "O=C(Nc1ccc(-c2nc3ccc(NC(=O)c4ccccc4[N+](=O)[O-])cc3[nH]2)cc1)c1ccccc1[N+](=O)[O-]", "inhibition": "13% (inactive)"},
      {"smiles": "O=C(Cc1ccccc1)Nc1ccc2oc(-c3cccc(Cl)c3)nc2c1", "inhibition": "6% (inactive)"},
      {"smiles": "CS(=O)(=O)N(CC(=O)NCCSCc1ccc(Cl)cc1)c1ccc(Cl)cc1", "inhibition": "55% (active)"},
      {"smiles": "COc1cc2ccccc2cc1C(=O)Nc1cccc2ccccc12", "inhibition": "10% (inactive)"},
      {"smiles": "COc1ccc(-n2nc3ccc(NC(=O)c4ccc(C)c(C)c4)cc3n2)cc1", "inhibition": "8% (inactive)"},
      {"smiles": "Cc1sc(NC(=O)c2ccc(F)cc2)c(C(N)=O)c1C", "inhibition": "8% (inactive)"},
      {"smiles": "COc1ccc(/C=C2\\SC(=S)N(c3cccc(F)c3)C2=O)cc1O", "inhibition": "7% (inactive)"},
      {"smiles": "COc1ccc(Cc2noc(-c3ccccc3Cl)n2)cc1OC", "inhibition": "23% (inactive)"},
      {"smiles": "O=C1CS/C(=N/N=C/c2ccc(-c3ccc(Br)cc3)o2)N1", "inhibition": "14% (inactive)"},
      {"smiles": "COc1ccc(-c2cc(C(=O)Nc3cccc(Cl)c3)c3ccccc3n2)cc1OC", "inhibition": "14% (inactive)"},
      {"smiles": "CCn1c2ccccc2c2cc(C=Nc3ccc(C)c(F)c3)ccc21", "inhibition": "0% (inactive)"},
      {"smiles": "Cc1cc(C)c2oc(-c3ccc(C)c(NC(=O)COc4cccc(C)c4C)c3)nc2c1", "inhibition": "0% (inactive)"},
      {"smiles": "O=C(NC(=S)Nc1ccc(Br)cc1)c1ccc(Cl)cc1", "inhibition": "1% (inactive)"},
      {"smiles": "COc1ccc(-n2nc3ccc(NC(=O)COc4ccccc4Cl)cc3n2)cc1", "inhibition": "32% (inactive)"},
      {"smiles": "CCOc1ccccc1N=CC1=C(O)CC(c2ccccc2)CC1=O", "note": "(stereo unspecified)", "inhibition": "6% (inactive)"},
      {"smiles": "N#C/C(=C\\c1ccccc1[N+](=O)[O-])c1nc(-c2cc3cc([N+](=O)[O-])ccc3oc2=O)cs1", "inhibition": "52% (active)"},
      {"smiles": "COc1ccccc1CC(=O)Nc1ccc(Br)cc1", "inhibition": "38% (inactive)"},
      {"smiles": "COC(=O)CCCCCN1C(=O)c2ccccc2C1=O", "inhibition": "6% (inactive)"},
      {"smiles": "COc1ccc(C(=O)Nc2cccc(-c3nc4cc(C)ccc4o3)c2)cc1[N+](=O)[O-]", "inhibition": "1% (inactive)"},
      {"smiles": "COc1ccc(C2C3=C(CC(C)(C)CC3=O)Nc3ccccc3N2C(=O)CC(C)C)cc1", "note": "(stereo unspecified)", "inhibition": "3% (inactive)"},
      {"smiles": "NN1CCN(Cc2cccc3ccccc23)CC1", "inhibition": "7% (inactive)"},
      {"smiles": "CCCCCOc1ccc(/C=N\\Nc2nc(-c3ccccc3)cc(-c3ccccc3)n2)cc1", "inhibition": "8% (inactive)"},
      {"smiles": "O=C(Nc1ccc(-c2nc3ccccc3o2)cc1)c1cccs1", "inhibition": "5% (inactive)"},
      {"smiles": "CCOC(=O)c1ccc(NC(=O)c2cn(-c3ccccc3)nc2-c2ccccc2)cc1", "inhibition": "9% (inactive)"},
      {"smiles": "CCOC(=O)CNC(=O)c1cc(C(=O)OC)cc([N+](=O)[O-])c1", "inhibition": "52% (active)"},
      {"smiles": "CCOc1ccccc1NC(=O)CN(c1ccc(C)c(Cl)c1)S(C)(=O)=O", "inhibition": "8% (inactive)"},
      {"smiles": "CC1=C(C(=O)OCC(C)C)C(c2cccc(O)c2)C2=C(CC(c3ccc(Cl)cc3)CC2=O)N1", "note": "(stereo unspecified)", "inhibition": "21% (inactive)"},
      {"smiles": "Cc1csc(NC(=O)C2CC3CCC2C3)n1", "note": "(stereo unspecified)", "inhibition": "4% (inactive)"},
      {"smiles": "CC1=NN(c2ccc(S(N)(=O)=O)cc2)C(=O)/C1=C\\c1ccc(-c2ccc(Cl)cc2)o1", "inhibition": "43% (inactive)"},
      {"smiles": "CC(=O)Oc1ccc(/C=C(/NC(=O)c2ccccc2)C(=O)NCCO)cc1", "inhibition": "7% (inactive)"},
      {"smiles": "Cc1ccc(C2=C/C(=C\\c3cc([N+](=O)[O-])ccc3Cl)C(=O)O2)cc1", "inhibition": "43% (inactive)"},
      {"smiles": "O=C(Nc1ccc(NC(=O)c2cccs2)cc1)c1ccccc1", "inhibition": "5% (inactive)"},
      {"smiles": "COc1ccccc1CNC(=O)c1cccc(C)c1", "inhibition": "2% (inactive)"},
      {"smiles": "COc1ccc(-n2sc3c(c2=S)-c2ccc(OC)cc2NC3(C)C)cc1", "inhibition": "15% (inactive)"},
      {"smiles": "CC1=NN(c2cccc(Cl)c2)C(=O)/C1=C/c1ccc(-c2ccccc2[N+](=O)[O-])o1", "inhibition": "1% (inactive)"},
      {"smiles": "COc1cccc(NC(=O)Nc2nnc(-c3ccccc3SCc3ccccc3F)s2)c1", "inhibition": "23% (inactive)"},
      {"smiles": "CCOC(=O)C1=C(C)N=c2s/c(=C\\c3ccc(-c4cc(C)c(C)c([N+](=O)[O-])c4)o3)c(=O)n2C1c1ccc(Cl)cc1", "note": "(stereo unspecified)", "inhibition": "37% (inactive)"},
      {"smiles": "CC(=O)/C(=C1\\NC(C)(C)Cc2ccccc21)c1ccccc1", "inhibition": "3% (inactive)"},
      {"smiles": "CCOc1ccc(N(CC(=O)NCCSCc2ccccc2)S(=O)(=O)c2ccccc2)cc1", "inhibition": "10% (inactive)"},
      {"smiles": "Cc1ccc(-n2nc3cc(C)c(NC(=O)c4cccc([N+](=O)[O-])c4C)cc3n2)cc1", "inhibition": "51% (active)"}
    ]}
  ]
}
